Screening data from PubChem BioAssay.
Compounds with a hit are over-represented: about 6.1% of the library has one in this group of screens.
D1 PAM: Potentiators of Human D1 Dopamine Receptor: qHTS. HEK293 TREx D1 cells, calcium flux, dopamine EC20 potentiation. potentiation, % at 10 µM. 0.036% of 360,000 active. AID 504651, 2011; in the data active means potentiation above about 30%; further: 0% is about no effect
DRD3 antagonist: qHTS of D3 Dopamine Receptor Antagonist: qHTS | D(3) dopamine receptor (Homo sapiens), P35462 | D3R cells, DiscoveRx beta-arrestin luminescence, antagonist mode; hits give low values | max response, negative = inhibition, % | 2.5% of 360,000 active; in the data active means max response below about -50%; inconclusive means no clear call, values can overlap the other calls; further: on the % scale 0 is the no-effect control and ±100 the full control effect
Target sequence (P35462 whole entry, looked up): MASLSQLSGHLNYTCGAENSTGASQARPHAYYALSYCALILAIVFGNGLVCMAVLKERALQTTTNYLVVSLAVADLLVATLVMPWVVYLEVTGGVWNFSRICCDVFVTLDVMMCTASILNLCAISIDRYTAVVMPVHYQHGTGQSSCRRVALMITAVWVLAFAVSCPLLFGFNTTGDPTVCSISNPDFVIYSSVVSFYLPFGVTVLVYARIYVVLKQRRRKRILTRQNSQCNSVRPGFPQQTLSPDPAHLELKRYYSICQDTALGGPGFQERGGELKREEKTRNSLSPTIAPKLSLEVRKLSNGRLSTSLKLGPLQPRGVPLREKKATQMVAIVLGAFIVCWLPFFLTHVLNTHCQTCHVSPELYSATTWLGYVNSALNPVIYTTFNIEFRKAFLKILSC
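Cells expressing the human receptor were seeded at 1500 cells/well, incubated overnight at 37 degrees C in 5% CO2, then exposed to library compounds with dopamine controls for 90 minutes at 37 degrees C before luminescent detection.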
DRD3 agonist: qHTS of D3 Dopamine Receptor Agonist: qHTS; D3R DiscoveRx beta-arrestin cells, luminescence, 90 min; max activation, %; 0.58% of 410,000 active; AID 652048, 2013; in the data active means max activation above about 30%; further: 0% is about no effect
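Agonist mode: compounds and dopamine controls were applied to plated cells for 90 min at 37 degrees C after an overnight attachment at 1500 cells/well. Luminescent read-out followed 30 - 60 minutes at room temperature with DiscoveRx detection reagent.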
D1 antagonist: Antagonist of Human D 1 Dopamine Receptor: qHTS; activity change, negative = inhibition, % at 10 µM; HEK293 TREx D1 cells, calcium flux, dopamine EC80; hits give low values; D(1A) dopamine receptor (Homo sapiens), P21728; 3.2% of 360,000 active; in the data active means activity change below about -30%; further: on the % scale 0 is the no-effect control and ±100 the full control effect
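Cells carrying a force-coupled, tetracycline-inducible human D1 receptor report calcium flux. Each well gets a 10 s baseline, compound with 180 s monitoring, then an EC80 dopamine stimulus with a second 180 s kinetic read.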
ERG Ets-DNA blk: qHTS for Small Molecule Inhibitors of the ERG Ets/DNA interaction; Transcriptional regulator ERG (Homo sapiens), P11308; fluorescence polarization, His-ERG Ets domain / labelled DNA; Potency, µM (doses to about 76.9 µM), for inactives: top-dose FP activity, negative = inhibition, usual class: inhibitors; 0.028% of 370,000 active; active means well fitted inhibition curve with a large enough effect in the polarisation, with a control signal flat; inconclusive means small, poorly fitted or top-dose-only effect, or effect the other way, or a change in a side signal; inactive means no such curve, though single readings can be large or run the other way; the % refers to the polarisation;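 further: polarization taken with two DNA probes labelled with fluorescein and Texas red; potency means the concentration at half of the fitted maximal effect; % of control where 0% means no effect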
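His-tagged ERG Ets domain (1 uM in the protein solution; 300mM KCl, 50mM Tris-HCl, 1mM EDTA, 1mM DTT, pH 7.5) received compound, then a probe mix of 5 nM fluorescein-DNA and 100nM Texas-615-DNA. Fluorescence polarization was read for both dyes.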
D1 agonist: Allosteric Agonists of the Human D1 Dopamine Receptor: qHTS | HEK293 T-REx D1 cells, calcium flux, agonist mode | activation, % at 2 µM | 1% of 360,000 active | AID 504660, 2011; in the data active means activation above about 30%; further: 0% is about no effect
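Tetracycline-induced HEK293 TREx D1 cells, force-coupled to calcium signalling, were dye-loaded with a no-wash calcium kit. Compound was pin-added after a 10 s baseline. Fluorescence was read kinetically at 1 cycle/s for 180 s, with calcium rises flagged as agonism.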
Numbers without * were called inactive; ? = inconclusive; / = no result given; ! = repeats disagree.

SMILES	D1 PAM	DRD3 antagonist	DRD3 agonist	D1 antagonist	ERG Ets-DNA blk	D1 agonist
CCN1C(=O)C(O)(CC(=O)c2c(C)coc2C)c2ccccc21 (stereo not drawn)	-1	-8	-2	-45*	5%	0
S=C(NCCCN1CCOCC1)N1CCN(c2nc(-c3ccccc3)cs2)CC1	-8	-24	-4	-9	-2%	88*
CCN(CC)CC#Cc1ccc(C)cc1	7	-26	-17	-3	4%	3
CCOC(=O)c1ccc(NC(=O)c2cn3c4c(ccc(Cl)c4c2=O)OC(C)C3)cc1 (stereo not drawn)	-3	/	-5	-1	-16%	-1
Fc1cc2[nH]c(=S)[nH]c2cc1Cl	-4	-11	6	-41*	2%	2
CCC1=C(c2ccc(C)cc2)S(=O)(=O)N=C1N1CCC(C(=O)NCc2ccc(C)cc2)CC1	-2	/	-15	-39*	0%	0
CN(CC(=O)Nc1ccccc1Cl)C(=O)COC(=O)c1ccc(Cl)cc1[N+](=O)[O-]	-9	-11	3	-42*	-12%	0
COc1ccc2c(c1)C=C(CN1CCC(CO)(CCc3ccccc3)CC1)CO2	-2	-87*	-22	-5	-12%	1
O=C(COC(=O)c1ccc(OC(F)F)cc1)Nc1cccc(S(=O)(=O)NC2=NCCC2)c1	/	31	-13	-6	4%	1
Cc1ccc(-c2nc(CS(=O)(=O)CC(=O)N3CCN(C)CC3)c(C)o2)cc1	-3	-2	-10	-12	6%	0
COCCCNC(=O)/C=C/c1cccc(Cl)c1	1	-17	3	2	-6%	0
CCOc1ccccc1Nc1nnc(Cc2ccccc2Cl)c(=O)[nH]1	-10	-19	7	-32*	-12%	10
O=C1c2cc(F)ccc2OC2(CCNCC2)C12CC(c1ccccc1)=NO2 (stereo not drawn)	-3	25	-14	-13	-9%	43*
O=C(CSc1ccc(F)cc1)NC12CC3CC(CC(C3)C1)C2	9	-8	5	0	-10%	0
CCOc1ccc(S(=O)(=O)Nc2ccc(C(=O)NCC3(N4CCCCC4)CCCCC3)cc2)cc1	2	1	-15	9	-4%	54*
CC(=O)/C(N=Nc1c(C)n(C)n(-c2ccccc2)c1=O)=C(\C)O	-5	2	3	-1	-2%	1
CC(C)c1ccc(CN2CCC(C)(Oc3ccc(Cl)cc3)C2)cc1 (stereo not drawn)	/	-2	-10	/	/	/
Cc1c(NC(=O)Nc2cccs2)cccc1[N+](=O)[O-]	-12	-12	-10	-36*	-15%	18
CC1(C(=O)OCC(=O)Nc2cccc(S(=O)(=O)NC3=NCCCCC3)c2)CC1(Cl)Cl (stereo not drawn)	-3	1	45*	-6	-3%	-3
CC1CCN(CC(O)COC2CCC(C(C)(C)C)CC2)CC1 (stereo not drawn)	2	-56*	-16	3	-14%	24
NC(=O)CSc1nnc(-c2ccccn2)n1N	-1	-14	0	-8	10%	2
COC(=O)C1=NN(c2ccc(OC)cc2)C2C(=O)N(c3ccccc3OC)C(=O)C12 (stereo not drawn)	-1	-14	-1	-23	-8%	9
Cc1sc2nc(CN(C(=O)NCc3ccccc3)C3CCCC3)[nH]c(=O)c2c1C	3	-4	-3	8	12%	2
Cc1nc2ccc(NC(=O)COc3ccccc3)cc2s1	3	10	-5	-9	4%	1
Cc1cc(C(=O)N2CCN(C(c3ccccc3)c3ccccc3)CC2)no1	3	-13	-17	-12	4%	5
